CHX counter: affects cycloheximide protein synthesis inhibition readout, counter-screen; 300,000 tested, 12% active; max response, %; AID 2314; cell reporter, cycloheximide protein synthesis inhibition counterscreen; in the data active = max response mostly above about 13%, no sharp cut-off; inactive = mostly below about 14%; note: read at 38.3 µM for the half of the compounds with a filed dose; 0% is about no effect
Pf growth 48h: inhibits P. falciparum growth in the first generation, 48 h. 310,000 tested, 5.9% active. AID 504832. P. falciparum luciferase growth in erythrocytes, 48 h. Potency, µM (doses to about 28.7 µM), for the others: top-dose activity change, negative = inhibition, usual class: inhibitors; note: potency is the fitted concentration of half-maximal effect; % is set by controls: 0 for no effect and ±100 for the full control effect
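Here the parasites carry a stable luciferase gene and grow inside erythrocytes in Albumax-based RPMI medium with compound for one erythrocytic cycle. Activity is scored as loss of luminescent signal.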
HCMV inh: inhibitors of human cytomegalovirus | 410,000 tested, 4.5% active | activity change, negative = inhibition, % at 57.5 µM | AID 1259415 | HFF cells, HCMV-luciferase reporter, 72 h; active compounds read low; in the data active = activity change below about -60%; inconclusive = no clear call, values can overlap the other calls; inactive = above about -39%; note: % is set by controls: 0 for no effect and ±100 for the full control effect
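Human foreskin fibroblasts infected with luciferase-reporter HCMV at MOI 1 PFU/cell, compounds at two doses. Luciferase measured 72 h post infection; normalized to buffer-only basal and Salinomycin (10uM) controls.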
Pf growth 96h: inhibits malaria parasite growth, 96 h. P. falciparum luciferase reporter growth, 96 h. Potency, µM (doses to about 28.7 µM), for the others: top-dose activity change, negative = inhibition, actives largely listed as inhibitors. 320,000 tested, 6.9% active. AID 504834; note: potency is the fitted concentration of half-maximal effect; % is set by controls: 0 for no effect and ±100 for the full control effect
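Cell-based qHTS: luciferase-tagged P. falciparum in erythrocytes (2% hematocrit, 0.05% parasitemia final) incubated with compounds for 96 hours, 37 C, 5% CO2; luciferase detection reagent then added and luminescence measured.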
Shiga inhibitor: inhibitors of Shiga toxin in Vero cells; Vero cells, Shiga toxin protein synthesis inhibition reporter; inhibition, % at 38.7 µM; 290,000 tested, 9.2% active; AID 2315; in the data active = inhibition mostly above about 28%, no sharp cut-off; inactive = mostly below about 43%; note: 0% is about no effect
* marks the source's active call; other numbers are inactive results; ? = inconclusive; nt = not tested or not shown. Rows were chosen to be rich in hits. Some 20% of all compounds tested hit in one or more screens of this group. Unless noted, calls come from the whole dose curve; as a rule, active = well fitted inhibition curve with a large enough effect; inconclusive = small, poorly fitted or top-dose-only effect, or another doubt; inactive = no such curve, though single readings can be large or run the other way.

SMILES | CHX counter | Pf growth 48h | HCMV inh | Pf growth 96h | Shiga inhibitor
C=CCNC(=S)N/N=C/c1ccc(-c2ccc(OC)cc2)o1 | 16 | 5.2µM* | 13 | ? | 51
CCN1CCN(Cc2ccc(NC(=O)c3ccc(C)c(NC(=O)C4=NN(c5ccccc5)C(=O)C4)c3)cc2C(F)(F)F)CC1 | -2 | 0.41µM* | -7 | 0.52µM* | -7
CCOC(=O)C1=C(Nc2ccc(Cl)cc2)OCC1=O | 0 | 12µM* | -31 | 2.6µM* | -2
O=c1[nH]c(N/N=C/c2cc3c(cc2[N+](=O)[O-])OCO3)nc2ccccc12 | 2 | 37% | 0 | ? | -2
O=C(C(Cl)Cl)N1c2ccccc2OCC1c1ccccc1 (stereo not drawn) | 5 | ? | -61* | ? | -6
COc1ccc(/C=C2\SC(=S)N(CCC(=O)N(CCO)c3ccccc3)C2=O)cc1OC | -5 | ? | -60* | 39% | -16
Brc1ccc(-c2csc(/N=C/N3CCCC3)n2)cc1 | 68* | 222% | -23 | 96% | 67*
COc1cccc(Nc2ccc(-n3ccnc3)nn2)c1 | 6 | ? | -13 | 66% | -5
CCOC(=O)C1CC(c2ccccc2)=NN1c1ccccc1 (stereo not drawn) | nt | nt | -14 | nt | nt
Cn1c(SCC(=O)NCC2CCCO2)nnc1-c1ccc(Cl)cc1 (stereo not drawn) | nt | 4% | 0 | 0% | nt
O=C(/C=C/c1c(Cl)cccc1Cl)n1cccn1 | 9.8* | 4% | 12 | -14% | 14
Cc1ccc(C(=O)/C=C/c2cn(CC(O)CN3CCOCC3)c3ccccc23)cc1 (stereo not drawn) | 30* | ? | -19 | 12µM* | 29
O=C1NC(=O)/C(=C\c2ccc(Cl)nc2)S1 | 34* | 141% | 25 | 41% | 68*
COc1ccc(OC(C)c2nc3ccccc3[nH]2)cc1 (stereo not drawn) | nt | nt | 8 | nt | nt
O=C(Nc1cccc(F)c1)N1C[C@H]2[C@@H](c3ccccc31)[C@H](CO)N2C(=O)c1cccnc1 | nt | nt | -4 | nt | nt
CC12CCC=CC1C(c1cccc([N+](=O)[O-])c1)N(Cc1ccccc1)C2=O (stereo not drawn) | 7 | nt | nt | nt | 16
O=C(Nc1nc2ccccc2[nH]1)c1ccc(F)cc1 | 20* | -76% | 74 | 1.5µM* | 21
COCC(=O)N1CCC(Oc2ccc(C(=O)N(C)C3CCCCC3)cc2)CC1 | -4 | 5% | -9 | -19% | -3
COC(=O)Cn1c(SCc2ccccc2)nc2ccccc21 | 18* | nt | 19 | 31% | 48
COc1ccc(CN2CCNC(=O)C2CC(=O)NC2CCCC2)c(OC)c1 (stereo not drawn) | -2 | ? | 25 | -11% | -5
COc1ccc(NC(=O)c2ccco2)cc1NC(=O)COc1ccccc1 | 0 | -16% | 35 | -13% | 21
CCOC(=O)C(CC)n1cnc2c(nnn2-c2ccccc2)c1=O (stereo not drawn) | 1 | 0% | nt | 10% | -5
O=C(CSc1nnc(NC(=O)c2c(F)cccc2Cl)s1)Nc1ccccc1F | 8.3* | 14% | 1 | -1% | 19
CC1CCCC(C)N1C(=O)COC(=O)c1cc(-c2cccs2)nn1-c1ccccc1 (stereo not drawn) | nt | ? | -14 | -12% | nt
CCCOc1ccc(C(=O)CCC(=O)OCC(=O)N2CC(=O)Nc3ccccc32)cc1 | 32* | nt | -19 | 52% | -7
SMILES | CHX counter | Pf growth 48h | HCMV inh | Pf growth 96h | Shiga inhibitor
COC(=O)c1ccc(CNC(=O)CSC2=NCCS2)cc1 | 11 | 5% | -21 | 31% | 22
COc1ccc2c(c1)sc1ncc(C(=O)NCc3ccc(OC(C)C)cc3)c(=O)n12 | nt | nt | 18 | nt | nt
N#Cc1ccc(NC2=NS(=O)(=O)c3ccccc32)cc1 | nt | nt | -4 | nt | nt
Cc1ccc(/C=N/N2CCN(Cc3ccccc3)CC2)s1 | 51* | 45% | 27 | 46% | 70*
O=C(NCc1cccc(Cl)c1)C1CCN(c2nn3cc(-c4ccc(F)cc4)nc3s2)CC1 | nt | nt | 16 | nt | nt
CSCC[C@H](NC(=O)N1CCn2c1nc1ccccc12)C(=O)NCc1ccc(C)cc1 | -1 | ? | -33 | 1% | -6
CCS(=O)(=O)n1nc(-c2ccco2)nc1NCc1ccc(C(C)C)cc1 | nt | nt | 69 | nt | nt
CCCCCCCCN1C(=O)[C@@H](CC(=O)NCC2CCCCC2)C[C@@]2(C(=O)OC)C1=C[C@H](C1CCCC1)O[C@@H]2C | nt | nt | 9 | nt | nt
COC(=O)c1nn(-c2ccc(OC)cc2)c(=O)cc1O | 6 | 40% | -29 | -13% | 20
Cn1c(SCC(=O)C(C)(C)C)nnc1-c1ccncc1 | -4 | nt | 27 | 5% | -14
NC(=O)Nc1ccc2c(c1)OCCO2 | 52* | nt | 105 | 70% | 103*
Cc1ccc2nc(NC(=O)c3ccc4c(c3)OCO4)sc2c1 | 62* | 246% | 32 | 427% | 76*
COc1cc(C(=O)/C=C/c2cccnc2)ccc1O | 16* | 0% | 12 | 0% | 27
O=C(c1ccccc1O)N1N=C(C(F)(F)F)CC1(O)c1ccc([N+](=O)[O-])cc1 (stereo not drawn) | -3 | 0% | -102* | -25% | 12
Cc1ccc(OCC(=O)N2CCN(C(=O)c3ccc([N+](=O)[O-])cc3)CC2)cc1 | 5 | 1% | -17 | 8% | 38
Cn1nc(-c2ccccc2)c(/C=N/O)c1Cl | 12 | -7% | -20 | ? | 9
COCCCn1c(C)cc(C(=O)COC(=O)CCc2nc3ccccc3c(=O)[nH]2)c1C | -2 | -22% | -29 | -7% | -9
COc1ccc(Cl)cc1NC(=O)c1cnccn1 | 13* | 13% | 65 | ? | 20
CCOC(=O)C1=C(c2ccccc2)NC(=S)NC1c1cc([N+](=O)[O-])ccc1OC (stereo not drawn) | -2 | 12µM* | -17 | 8% | -24
CC(=O)NNC(=O)c1[nH]c2ccc(Cl)cc2c1-c1ccccc1 | 0 | 5% | -4 | 19% | -7
CCc1ccccc1NC(=O)Nc1ccc2snnc2c1 | nt | nt | -70* | nt | nt
CCn1c(SCC(=O)c2ccccc2)nnc1-c1cnccn1 | 52* | 61% | 16 | 7% | 107*
COc1cc(OC)c(NC(=O)C2CCCN(c3ncnc4c3nc3n4CCCCC3)C2)cc1Cl (stereo not drawn) | nt | nt | 7 | nt | nt
